Test results: PubChem BioAssay (NCI)
The panel holds about 83,000 compounds, 20% with a hit somewhere; the sample as a whole holds those more often.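 The test compound was applied at a single concentration to cells in 96-well plates for 48 hours, and percent growth was recorded.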 Unmarked numbers belong to inactive results. Active and inactive are the calls of the source. The calls were made as follows: active = growth percent below 10; inactive = the rest.

What was measured:
Experiment in all cases: NCI-60 one-dose screen, 48 h (100 = growth as untreated, 0 = no growth, -100 = all killed)
Settings in all cases: 10 µM unless noted
NCI-H23 lung = tested on: NCI-H23 lung
NCI-H226 lung = tested on: NCI-H226 lung
NCI-H322M lung = tested on: NCI-H322M lung
HOP-62 NSCLC = tested on: HOP-62 NSCLC
NCI-H460 lung = tested on: NCI-H460 lung
HOP-92 NSCLC = tested on: HOP-92 NSCLC
NCI-H522 lung = tested on: NCI-H522 lung
A549/ATCC NSCLC = tested on: A549/ATCC NSCLC
786-0 renal = tested on: 786-0 renal
COLO 205 colon = tested on: COLO 205 colon
DU-145 prostate = tested on: DU-145 prostate
K-562 leukemia = tested on: K-562 leukemia
MALME-3M melanoma = tested on: MALME-3M melanoma
MDA-MB-231 breast = tested on: MDA-MB-231 breast
SF-268 CNS = tested on: SF-268 CNS
SF-295 CNS = tested on: SF-295 CNS
SF-539 CNS = tested on: SF-539 CNS
UACC-257 melanoma = tested on: UACC-257 melanoma
RXF 393 renal = tested on: RXF 393 renal

SMILES | growth (NCI-H23 lung) | growth (NCI-H226 lung) | growth (NCI-H322M lung) | growth (HOP-62 NSCLC) | growth (NCI-H460 lung) | growth (HOP-92 NSCLC) | growth (NCI-H522 lung) | growth (A549/ATCC NSCLC) | growth (786-0 renal) | growth (COLO 205 colon) | growth (DU-145 prostate) | growth (K-562 leukemia) | growth (MALME-3M melanoma) | growth (MDA-MB-231 breast) | growth (SF-268 CNS) | growth (SF-295 CNS) | growth (SF-539 CNS) | growth (UACC-257 melanoma) | growth (RXF 393 renal)
Cn1cc(-c2ccc3nc(-c4ccc(CC(=O)Nc5cc(C(C)(C)C)no5)cc4)cnc3c2)cn1 | 41.8% [30 µM] | 30.8% [30 µM] | 26.7% [30 µM] | 61.3% [30 µM] | 21.1% [30 µM] | -3.39% [30 µM] (active) | 26.6% [30 µM] | 33.9% [30 µM] | 35.7% [30 µM] | 61.6% [30 µM] | 22.6% [30 µM] | 4.38% [30 µM] (active) | 0.481% [30 µM] (active) | -5.94% [30 µM] (active) | 27.4% [30 µM] | 23.2% [30 µM] | 16.3% [30 µM] | 41.9% [30 µM] | –
Cc1nc(Nc2ccc(N)cc2)c2ccccc2n1 | 86.8% | 97.6% | 117% | 104% | 102% | 109% | 80.8% | 103% | 107% | 92.2% | 117% | 74.5% | 97.6% | 93.9% | 106% | 95.8% | 96% | 104% | –
C=C1C(=O)O[C@H]2[C@H]1CC/C(COC(=O)/C=C\C(=O)NCc1ccc(Cn3c(=O)sn(-c4ccc(C#N)cc4)c3=O)cc1)=C\CC[C@@]1(C)O[C@@H]21 | -80.4% (active) | -69.5% (active) | -46.6% (active) | -37.3% (active) | -68.7% (active) | -65.8% (active) | -47.5% (active) | -21.4% (active) | -75.8% (active) | -55.4% (active) | -94.4% (active) | -8.61% (active) | -95% (active) | -86% (active) | -75.2% (active) | 56.4% | -99.3% (active) | -68.2% (active) | –
CCCCOc1nc2ccc(Cl)cc2cc1/C=C/C(=O)/C=C1/CC(c2cc3cc(Cl)ccc3nc2OCCCC)Nc2ccccc2N1 (stereo not drawn) | 87.2% | 90.8% | 103% | 94.8% | 85% | 77.3% | 90.4% | 94.2% | 99.1% | 90.9% | 103% | 91.7% | 79.4% | 81% | 97.9% | 96.2% | 91.9% | 100% | –
COc1cc(/C=C/c2nc(Nc3ccc(S(=O)(=O)Nc4cc(C)on4)cc3)c3ccccc3n2)ccc1O | 74.3% | 85.8% | 87.8% | 78.8% | 65.5% | 83.9% | 42.4% | 75.3% | 94.4% | 106% | 92.2% | 17.8% | 62.6% | 62.8% | 76.1% | 70.8% | 61.9% | 83.2% | –
Clc1ccc(/C=C/c2nc(Nc3ccc(Cl)cc3)c3ccccc3n2)cc1 | 93.1% | 92.6% | 96.4% | 120% | 103% | 107% | 90.8% | 102% | 102% | 112% | 118% | 103% | 105% | 93.7% | 102% | 100% | 96.1% | 98.9% | –
O=c1[nH]nc(-c2ccc(Cl)cc2)cc1Cc1ccccc1 | 92.3% | 79.9% | 155% | 90.5% | 104% | 86.2% | 35% | 42.1% | 96.9% | 116% | 104% | 79% | – | 79.5% | 99.4% | 89.6% | 65.2% | 84.3% | 3.35% (active)
O=C1/C(=C/c2ccc([N+](=O)[O-])cc2)COc2ccc(O)c(O)c21 | 11.1% | 50.9% | 42.7% | 4.16% (active) | -17.2% (active) | -4.37% (active) | -52.7% (active) | 34.5% | -60.5% (active) | 16.3% | -19.1% (active) | 5.31% (active) | -44.2% (active) | -27.1% (active) | -25.3% (active) | 83.7% | -91.6% (active) | 40.3% | –
COc1cc2oc(-c3cccc(C(=O)Nc4ccc(C)cc4)c3)cc(=O)c2c(OC)c1OC | 44.6% | 62.5% | 51.1% | 22.1% | 24.9% | 22% | 6.72% (active) | 33.8% | 22.1% | 1.73% (active) | 48.2% | 28% | 27.3% | – | 57.7% | -47% (active) | 45.8% | 29.9% | -7.43% (active)
O=C(O)C1C[C@](O)(c2ccc(F)cc2)[C@@H](c2ccc(F)cc2)O1 (stereo partly drawn) | 91.4% | 122% | 121% | 90.3% | 101% | 78.2% | 91.5% | 112% | 95.6% | 110% | 139% | 89.3% | 113% | 115% | 117% | 94.2% | 125% | 111% | –
COc1ccc(OC)c(C(=O)Nc2cccc(-c3cc(=O)c4ccccc4o3)c2)c1 | 92.8% | 92.4% | 86.9% | 89.1% | 90% | 93.7% | 68.1% | 88.8% | 92.6% | 104% | 88.1% | 90.1% | 83.3% | 83.4% | 74.2% | 88.6% | 84.4% | 100% | –
C=CCO[C@H]1CO[C@H]2[C@@H]1OC[C@@H]2Oc1ccc(Nc2ccnc(Nc3ccc(O[C@H]4CO[C@H]5[C@@H]4OC[C@@H]5OCC=C)c(Cl)c3)n2)cc1Cl | -47.8% (active) | 86.7% | -56.6% (active) | -25.5% (active) | -74% (active) | 83.3% | -29.9% (active) | -60.7% (active) | -88.2% (active) | 29.2% | -50.2% (active) | -32.4% (active) | -95.8% (active) | -92.8% (active) | -61.6% (active) | -77.8% (active) | -87.5% (active) | 107% | –
COC1=CC(c2ccc[nH]2)=N/C1=C\c1[nH]c(C)c(C(=O)OCCn2cc(CCC[C@@H]3Cc4cc(O)ccc4C4CC[C@]5(C)[C@@H](O)CC[C@H]5C43)nn2)c1C (stereo partly drawn) | 80.8% | 85.7% | 82% | 88.6% | 53.3% | 67.8% | 92.1% | 82.2% | 62.5% | 80.5% | 50.1% | 51.9% | 131% | – | 69.9% | 96.1% | 64.2% | 96.4% | 60.1%
COc1ccc(-c2nc3sccn3c2/C=C/C(=O)c2c[nH]c3ccccc23)cc1 | 73.2% | 66.8% | 63.6% | 71.7% | 70.2% | -5.53% (active) | 55.6% | 54.1% | 78.8% | 102% | 57.3% | 78.9% | 69.8% | 32.7% | 61.3% | 78.5% | 82.7% | 87.2% | –
CO/C(=C1/NC(=O)C(Cc2ccc(O)c(Br)c2)N(C)C(=O)C(C)NC(=O)CCC/C=C(\C)CCC(C)OC1=O)c1ccccc1 (stereo not drawn) | 25.1% | -33.9% (active) | -34.3% (active) | -19.7% (active) | -22.1% (active) | -53.9% (active) | -61.1% (active) | -49.5% (active) | -35.6% (active) | 7.23% (active) | -17.3% (active) | 6.13% (active) | – | -31.3% (active) | -43.6% (active) | -65.3% (active) | -52.3% (active) | -54% (active) | -79.5% (active)
Cn1cc(-c2ccc3ncc(-c4ccc(CC(=O)Nc5cc(C(C)(C)C)nn5C)cc4)cc3c2)cn1 | 7.05% [30 µM] (active) | 11.5% [30 µM] | 15% [30 µM] | 17.6% [30 µM] | 8.3% [30 µM] (active) | 31.6% [30 µM] | -2.49% [30 µM] (active) | 17.8% [30 µM] | 39.6% [30 µM] | 5.26% [30 µM] (active) | 18.1% [30 µM] | 7% [30 µM] (active) | -0.381% [30 µM] (active) | 36% [30 µM] | 25.3% [30 µM] | 12.2% [30 µM] | 19.3% [30 µM] | 7.37% [30 µM] (active) | –
